Reference: PubChem BioAssay (NCATS)
Results filed as inconclusive are left out. Calls of active or inactive are those of the source. Calls follow the shape of the dose curve; as a rule, active = well fitted inhibition curve with a large enough effect; inconclusive = small, poorly fitted or top-dose-only effect; inactive = flat fitted curve, though single readings scatter.

Legend:
Assay in all cases: Cytotoxic Profiling of Annotated Libraries Using Quantitative High-Throughput Screening (AID 1296008); also: nearly all actives have a fitted effect of over 60% in size
Conditions in all cases: Five cell lines viability, CellTiter-Glo ATP luminescence, 48-72 h; max response: active compounds read low
CRL-7250 = normal cell line; test system: CRL-7250
Summary of the method: (§1)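 Cells exposed to compounds for 48 or 72 hr at 37 degrees Celsius. Viability read as ATP-coupled luminescence with CellTiter-Glo after 10 min at room temperature.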

HEK293 = test system: HEK293
Summary of the method: as §1

HaCat = test system: HaCat
Summary of the method: as §1

Measured: max response
% is scaled to controls: 0 for no effect and ±100 for the full control effect.

CCC(=O)N[C@@H]1Cc2ccccc2[C@H](c2ccccc2)C1
inactive: CRL-7250 | HEK293 | HaCat 0.895%

CC(/C=C/[C@]1(O)[C@@]2(C)CO[C@@]1(C)C[C@@H](O)C2)=C\C(=O)O[C@@H]1O[C@H](CO)[C@@H](O)[C@H](O)[C@H]1O
inactive: CRL-7250 | HEK293 | HaCat -14.2%

CC(C)C(=O)O[C@@H]1[C@@H](O)[C@@H](O[C@H]2O[C@H](CO)[C@@H](O)[C@H](O)[C@H]2O)O[C@H](CO)[C@H]1O
inactive: CRL-7250 -2.11% | HEK293 | HaCat

FC(F)(F)c1cc(C(F)(F)F)c2ccc3nc(-c4nnco4)cn3c2n1
inactive: all assays above

O=C(O[C@H]1[C@@H]2C[C@@H]3OC[C@@](O)([C@H]2[C@H](O[C@@H]2O[C@H](CO)[C@@H](O)[C@H](O)[C@H]2O)O3)[C@@H]1O)c1ccccc1
inactive: all assays above
